Growth data for 40 compounds are collected here from PubChem BioAssay (NCI).

The panel holds about 83,000 compounds, 20% with a hit somewhere; the sample as a whole holds those more often.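 For each line, cells grew in 96-well plates with the test compound present at a single concentration for 48 hours.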 A number with no mark means an inactive call. Activity calls are given as the source filed them.

This test concerns HS 578T breast. Put plainly: NCI-60 one-dose screen, 48 h (100 = growth as untreated, 0 = no growth, -100 = all killed). Conditions: 10 µM unless noted. As for the experimental part: Growth inhibition of the HS 578T human tumor cell line is measured as a screen for anti-cancer activity. Cells are grown in 96 well plates and exposed to the test compound for 48 hours. Compounds are tested at a single concentration, which is 10^-5 M for most compounds. The reported endpoint is percent growth (GI% or GIPRCNT), where numbers from 0 - 100% represent growth inhibition, and numbers from -100% - 0 represent cell death. For example, a value of 40 represents 60% growth inhibition. A value of 0 means no net growth occurred over the course of the experiment. A value of -40 indicates 40% of cells at the beginning of the experiment died by the end of the experiment. A value of -100 means all cells are dead at the end of the experiment.
NCI-60 Human Tumor Cell Lines Screen was performed using the standard one-dose NCI protocol, which is described in more detail at https://dtp.cancer.gov/discovery_development/nci-60/default.htm.
Compounds with GIPRCNT values below 10 were considered active. Activity score was based on GIPRCNT using the following formula: […]
Score is 0 for GIPRCNT values of 100 or above, 50 for GIPRCNT values of 0, and 100 for GIPRCNT values of -100.
`c1cncc(CNc2ccccc2-c2nnc(Nc3ccc4c(c3)OCCO4)o2)c1`: the growth is 77.9%. On to `Cc1cc(N/C=c2\sc3ncnn3c2=O)no1`, for which the growth is 98.9%. Consider `c1ccc(CCn2nnc3c(Nc4ccc(N5CCOCC5)cc4)ncnc32)cc1`, for which the growth is 97.3%. To `O=S(=O)(NCCNc1cc(-c2cn(-c3ccccc3)nc2-c2ccccc2)ccn1)c1ccc(F)cc1` belongs 87.3%; to `COc1cc(-c2n[nH]nc2-c2ccc3c(c2)OCCO3)cc(OC)c1OC`, 12.7%. To `Cc1ccc(S(=O)(=O)NCCCNc2nccc(-c3c(-c4ccccc4)nc4sccn34)n2)cc1` belongs 74.9%. For `O=C(N/N=C/c1c(Cl)cccc1Cl)c1ccccc1Nc1ccnc(C(F)(F)F)c1`, the growth was 82.7%. Regarding `COc1ccc(-c2nc3sccn3c2-c2ccnc(NCCCNS(=O)(=O)c3ccc(F)cc3)n2)cc1`, the growth is 32.5%. As for `NC(=O)c1cccc(N2Cc3ccccc3OC3=C2C(=O)c2c(O)ccc(O)c2C3=O)c1`, the figure is 20.9%. `CN(C)c1ccc(C2CC(c3ccccc3)=NN2/C=C2\SC(=O)NC2=O)cc1` (stereo not given): the growth is 98.1%. As for `c1ccn2nnnc2c1`, the figure is 105%; as for `C=C1C(=O)O[C@H]2[C@H]1CC/C(Cn1cc(-c3ccccc3C(F)(F)F)nn1)=C\CC[C@@]1(C)O[C@@H]21`, 39.1%. To `COc1cc2nc(Cl)nc(NCCO)c2cc1OC` belongs 104%; to `COC(=O)CCCCCN=Cc1c(O)c(O)c(C(C)C)c2cc(C)c(-c3c(C)cc4c(C(C)C)c(O)c(O)c(C=NCCCCCC(=O)OC)c4c3O)c(O)c12`, 19.9%; to `O=c1oc2c([nH]c3ccc4ccccc4c32)c2ccccc12`, 104%. Take `CC(=O)Nc1ccc(S(=O)(=O)N2C(=O)CCC2C(=O)Nc2ccc(Br)cc2)cc1` (stereo not given): the growth is 56.6%. Turning to `C=C1C(=O)O[C@H]2[C@H]1CC/C(COC(=O)NCCc1cccc(OC)c1)=C\CC[C@@]1(C)O[C@@H]21`, the growth was 57.9%. As for `COc1cccc(-c2nc3sccn3c2-c2ccnc(NCCCNS(=O)(=O)c3ccccc3)n2)c1`, the growth was 103%.

Take `CCC1CCc2nc3sc(C(=O)Nc4ccccc4C)c(N)c3cc2C1` (stereo not given): the growth is 49.4%.

`CC(=O)Nc1ccc2c(c1)/C(=C\C=C/c1ccc([N+](C)(C)C)cc1)c1ccccc1-2`: the growth was 25.3%.

Turning to `CC(=O)Oc1cccc(OC(C)=O)c1OC(C)=O`, the growth is 107%.

For the compound `CC1CCc2c(sc(NC(=O)CSc3nnc4ccccn34)c2C(N)=O)C1` (stereo not given), the growth was 114%.

As to `Cc1nc2sccn2c1-c1csc(Nc2ccccc2Cl)n1`, the growth is 76.7%. As for `CC/C=C\C/C=C\C[C@H]1C/C=C2/C(=O)C=C[C@H]2C/C=C\CCC(=O)O1`, the figure is 40.2%. Consider `C=C1C(=O)O[C@H]2[C@H]1CC/C(COC(=O)NCc1cc(OC)c(OC)c(OC)c1)=C\CC[C@@]1(C)O[C@@H]21`, for which the growth was 71.5%. With `COc1cc(-c2cc(/C=C3\CCCCC3=O)[nH]n2)cc(OC)c1OC`, the growth was 99.4%.

For `O=C1CCC(=O)N1Cc1ccccc1`, the growth was 102%. As for `COC(=O)C(CC(=O)c1ccc(-c2ccccc2)cc1)c1ccccc1` (stereo not given), the figure is 71.7%. Regarding `CC(Cc1nnc(SCC(=O)Nc2ccc(I)cc2)n1N)c1ccccc1` (stereo not given), the growth is 119%. As for `c1cc(-c2ccc3c(c2)OCO3)n2nccc2n1`, the figure is 105%; as for `Clc1ccc([I+]c2ccc(Cl)cc2Cl)c(Cl)c1`, 79%. Regarding `COc1cc(OC)c(C(=O)/C=C/c2ccc(C#N)cc2)c(OC)c1`, the growth was 32%.

Take `COc1ccc(/C=C/C(=O)c2cccc(B(O)O)c2)cc1O`: the growth was 32.9%. As for `CC(=O)N1Cc2ccccc2C(C)Cc2cc(Cl)ccc21` (stereo not given), the figure is 97.7%. Regarding `CC(=O)Nc1ccc(S(=O)(=O)N2C(=O)CCC2C(=O)Nc2ccccc2)cc1` (stereo not given), the growth is 63.1%.

Take `O=S(=O)(NCCCNc1cc(-c2cn(-c3ccccc3)nc2-c2cccc(O)c2)ccn1)c1ccc(Cl)cc1`: the growth was 5.52% (active). Regarding `Cc1ccc(OCCn2c(C)nn(-c3ccc(Cl)cc3)c2=O)cc1`, the growth is 89.6%.

Take `O=C(Nc1ccc(OCc2nnc(-c3ccc(Cl)cc3)o2)c(F)c1)Nc1ccc(Cl)c(Cl)c1`: the growth was 32%.

As to `Clc1nc(Cl)c2ncn(C/C=C/Cn3cnc4c(Cl)nc(Cl)nc43)c2n1`, the growth was 46.3%. To `Cc1nc2scc(-c3ccccc3)n2c(=O)c1CCO` belongs 95%.
